PubChem BioAssay (NCI)
The panel holds about 79,000 compounds, 15% with a hit somewhere; the sample as a whole holds those more often. Unmarked numbers belong to inactive results. Activity calls are given as the source filed them. No stated cut-off is given here; in the data, active means growth inhibition above about 70%; inactive means the rest.

Assay: NCI Yeast Anticancer Drug Screen. Data for the mlh1 rad18 strain (AID 175)
Conditions: S. cerevisiae mlh1 rad18 strain growth inhibition, stronger effect = higher value
Method: Growth inhibition of yeast strains with defined genetic alterations is measured as a screen for potential anti-cancer activity. Selected strains with alterations in DNA damage repair or cell cycle control were exposed to compounds and growth inhibition was measured relative to vehicle treated controls. The strain used in this assay is mlh1 rad18

[1] = at 5.0 µM (retest, dose inferred, filed as 0.5)
[2] = at 50.0 µM (retest, dose inferred, filed as 5.0)

SMILES	growth inhibition [1]	growth inhibition [2]	growth inhibition (at 50.0 µM)
CC1(C(=O)O)CCCC2(C)c3cc(O)ccc3CCC12 (stereo not given)	3%	89% (active)	42.5%
CN(C=O)NC(=O)N(CCCl)N=O	16%	23%	-11.4%
CN=C(N)N/N=C(\C)c1ccc2sc3ccc(/C(C)=N/NC(N)=NC)cc3c2c1	14%	17%	30.2%
COc1ccc2c(ccc3oc([N+](=O)[O-])cc32)c1	95% (active)	96% (active)	84.2% (active)
COC([CH2][Hg])CN1C(=O)c2cc(C)c(C)cc2C1=O (stereo not given)	99% (active)	99% (active)	99.3% (active)
O=[N+]([O-])/C=C/c1ccc(Cl)cc1[N+](=O)[O-]	96% (active)	99% (active)	99.2% (active)
CC(C)[CH2][Sn](=[O])[c]1ccccc1	5%	22%	99.2% (active)
CC(C)C12C=C3CCC4C(C)(C(=O)O)CCCC4(C)C3(CC1)OO2 (stereo not given)	1%	95% (active)	96.9% (active)
CC(=O)Oc1ccc(/C=C/[N+](=O)[O-])cc1	12%	98% (active)	98.3% (active)
COc1ccc(C[C@H]2NC[C@H](O)[C@H]2OC(C)=O)cc1	51%	98% (active)	91% (active)
[C-]#[O+].[C-]#[O+].[C-]#[O+].[C-]#[O+].[C-]#[O+].[Mo+2].[Mo+4].[c-]1[c-][c-][cH-][c-]1.[c-]1[c-][c-][cH-][c-]1.c1ccc([PH+](CC[PH+](c2ccccc2)c2ccccc2)c2ccccc2)cc1	79% (active)	98% (active)	90.5% (active)
CCCCCCNC(=O)CCl	–	–	-9.15%
CC[P+](C#Cc1ccccc1)(c1ccccc1)c1ccccc1	–	–	87.5% (active)
COc1ccc(N=NC(=O)NC(CC(C)C)C(=O)NCC(=O)O)cc1 (stereo not given)	–	–	5.35%
CCCCSP(SCCCC)N1CCCCC1	–	–	88% (active)
CN(C)c1c2c(=O)n(C)c(=O)n(C)c2nc2cccc[n+]12	–	–	11.6%
Cc1cc(N(CCCl)CCCl)ccc1C=N/C(C#N)=C(\N)C#N	–	–	-4.85%
CCN(CC)C(=O)CCN1CC1	–	–	-1.25%
